Experimental data as given in PubChem BioAssay (NCI).
Where “and” joins values, the source holds several entries; their conditions need not be identical. Equal values may be shown once. Compounds without any hit were thinned out: in the full panel of roughly 83,000, 20% have a hit.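 Activity criterion: percent growth below 10, measured after cells in 96-well plates were exposed to a single compound concentration for 48 hours.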 Calls of active or inactive are those of the source.

What was measured:
Assay in all cases: NCI-60 one-dose screen, 48 h (100 = growth as untreated, 0 = no growth, -100 = all killed)
T-47D breast = details: 10 µM
BT-549 breast = details: 10 µM
MDA-MB-435 melanoma = details: 10 µM
SW-620 colon = details: 10 µM
HCT-116 colon = details: 10 µM
HCC-2998 colon = details: 10 µM
KM12 colon = details: 10 µM
MCF7 breast = test system: MCF7 breast

Measured: growth

COc1cc2cc(OC(C)=O)c3cc4c(cc3c2c(OC)c1OC)OCO4
inactive: T-47D breast 106% | BT-549 breast 104% | MDA-MB-435 melanoma 102% | SW-620 colon 96.9% | HCT-116 colon 104% | HCC-2998 colon 107% | KM12 colon 99.8%

CC(C)C1CCCCC1O (stereo not given)
inactive: T-47D breast 107% | BT-549 breast 105% | MDA-MB-435 melanoma 100% | SW-620 colon 107% | HCT-116 colon 109% | KM12 colon 107%

O=[N+]([O-])c1ccc(-c2ncc(-c3ccc(Br)cc3)o2)cc1
inactive: T-47D breast 94.7% | BT-549 breast 113% | MDA-MB-435 melanoma 108% | SW-620 colon 93.5% | HCT-116 colon 91.4% | HCC-2998 colon 88.2% | KM12 colon 119%

COc1ncnc2c1cnn2C
inactive: T-47D breast 97.1% | BT-549 breast 95.4% | MDA-MB-435 melanoma 107% | SW-620 colon 105% | HCT-116 colon 103% | KM12 colon 103%

O=S(=O)(O)c1cc(O)c2c(N=Cc3ccccc3O)c(S(=O)(=O)O)ccc2c1
inactive: T-47D breast 106% | BT-549 breast 101% | MDA-MB-435 melanoma 109% | SW-620 colon 103% | HCT-116 colon 98.4% | HCC-2998 colon 102% | KM12 colon 103%

O=C(O)c1ccccc1NCc1ccco1
inactive: T-47D breast 103% | BT-549 breast 101% | MDA-MB-435 melanoma 119% | SW-620 colon 102% | HCT-116 colon 105% | HCC-2998 colon 80.9% | KM12 colon 117%

O=c1cc2oc3cc(O)c(O)cc3c(-c3ccccc3O)c-2cc1O
inactive: T-47D breast 70.8% | BT-549 breast 77.7% | MDA-MB-435 melanoma 68.9% | SW-620 colon 89.3% | HCT-116 colon 59.2% | HCC-2998 colon 94.7% | KM12 colon 92.7%

Nc1ccccc1C(=O)Nc1ccc(Cl)cc1Cl
inactive: T-47D breast 88% | BT-549 breast 99.2% | MDA-MB-435 melanoma 107% | SW-620 colon 85.9% | HCT-116 colon 59.9% | HCC-2998 colon 103% | KM12 colon 91%

C=C1CC/C=C(\C)C(=O)C[C@@H]2[C@@H]1CC2(C)C
inactive: T-47D breast 94.6% | BT-549 breast 105% | MDA-MB-435 melanoma 115% | SW-620 colon 119% | HCT-116 colon 99.9% | HCC-2998 colon 98.1% | KM12 colon 109%

CC(=O)OCC1CCCO1 (stereo not given)
inactive: T-47D breast 93.1% | BT-549 breast 107% | MDA-MB-435 melanoma 100% | SW-620 colon 87.3% | MCF7 breast; 10 µM unless noted 94.2% | HCT-116 colon 105% | KM12 colon 102%

O=C(c1ccc(Cl)cc1)c1ccccc1Cl
inactive: T-47D breast 74.7% | BT-549 breast 91.7% | MDA-MB-435 melanoma 106% | SW-620 colon 121% | HCT-116 colon 87.9%

CCOc1ccc(Br)cc1/C=N\N=C\c1cc(Br)ccc1OCC
inactive: T-47D breast 93% | BT-549 breast 108% | MDA-MB-435 melanoma 103% | SW-620 colon 101% | HCT-116 colon 97.8% | KM12 colon 94.2%

CCOc1ccc(I)cc1
inactive: T-47D breast 114% | BT-549 breast 116% | MDA-MB-435 melanoma 112% | SW-620 colon 105% | HCT-116 colon 102% | HCC-2998 colon 106%

Cc1ccc(N)cc1[N+](=O)[O-]
inactive: T-47D breast 107% | BT-549 breast 97.9% | MDA-MB-435 melanoma 119% | SW-620 colon 100% | HCT-116 colon 101% | HCC-2998 colon 92.5% | KM12 colon 105%

NCC(=O)CCC(=O)O
inactive: T-47D breast 100% | BT-549 breast 110% | MDA-MB-435 melanoma 108% | SW-620 colon 108% | HCT-116 colon 114% | HCC-2998 colon 97.4% | KM12 colon 108%

O=C(O)c1cc([N+](=O)[O-])ccc1Cl
inactive: T-47D breast 99.6% | BT-549 breast 97.1% | MDA-MB-435 melanoma 107% | SW-620 colon 98.5% | HCT-116 colon 102% | HCC-2998 colon 97%

CCCCC/C=N/Nc1nc(C)cc(=O)[nH]1
inactive: T-47D breast 103% | BT-549 breast 109% | MDA-MB-435 melanoma 95.7% | SW-620 colon 104% | HCT-116 colon 101% | HCC-2998 colon 98.8%

CC(C)CCOC(=O)c1ccccc1
inactive: T-47D breast 99.5% | BT-549 breast 102% | MDA-MB-435 melanoma 106% | SW-620 colon 108% | HCT-116 colon 103% | KM12 colon 106%

CCN(CC)CCNc1ccc(CO)c2sc3ccccc3c(=O)c12
inactive: T-47D breast 48.3% | BT-549 breast 70% | MDA-MB-435 melanoma 38.1% | SW-620 colon 29.5% | HCT-116 colon 23.7% | HCC-2998 colon 40.6% | KM12 colon 42.5%

CNc1nc(NC)c2cn[nH]c2n1
inactive: T-47D breast 101% | BT-549 breast 103% | MDA-MB-435 melanoma 111% | SW-620 colon 106% | HCT-116 colon 99.4% | HCC-2998 colon 100% | KM12 colon 105%

CC1(C(N)=O)CCC(C(=O)O)C1(C)C (stereo not given)
inactive: T-47D breast 91.3% | BT-549 breast 99.7% | MDA-MB-435 melanoma 97.4% | SW-620 colon 111% | HCT-116 colon 99.7% | HCC-2998 colon 99.4% | KM12 colon 111%

NC(=S)NN=C1CCCC1
inactive: T-47D breast 40.8% | BT-549 breast 107% | MDA-MB-435 melanoma 103% | SW-620 colon 72.8% | HCC-2998 colon 97.7% | KM12 colon 101%
active: HCT-116 colon 8.81%

CC(C)(C)n1nc(C2CC2)c(Br)c1NC(=O)c1ccccc1F
inactive: T-47D breast 108% | BT-549 breast 110% | MDA-MB-435 melanoma 102% | SW-620 colon 105% | HCT-116 colon 109% | HCC-2998 colon 106% | KM12 colon 98.5%

CC(=O)OC(C(=O)O)c1ccccc1 (stereo not given)
inactive: T-47D breast 118% | BT-549 breast 122% | MDA-MB-435 melanoma 105% | SW-620 colon 101% | HCT-116 colon 108% | HCC-2998 colon 96.3% | KM12 colon 106%

COC(=O)/C=C/C(=O)NC(N)=O
inactive: T-47D breast 95.3% | BT-549 breast 99.4% | MDA-MB-435 melanoma 99% | SW-620 colon 103% | HCT-116 colon 103% | HCC-2998 colon 122%

O=C(O)CCC(=O)OC(C1CO1)C(OC(=O)CCC(=O)O)C1CO1 (stereo not given)
inactive: T-47D breast 94% | BT-549 breast 108% | MDA-MB-435 melanoma 103% | SW-620 colon 106% | MCF7 breast; 10 µM unless noted 90.6% | HCT-116 colon 99.2% | KM12 colon 101%

CCC(C)(C)C1CCC(O)CC1 (stereo not given)
inactive: T-47D breast 97.5% | BT-549 breast 96.6% | MDA-MB-435 melanoma 112% | SW-620 colon 101% | MCF7 breast; 10 µM unless noted 104% | HCT-116 colon 98.9% | KM12 colon 96%

c1ccc(Cc2ccccc2)cc1
inactive: T-47D breast 93.4% | BT-549 breast 123% | MDA-MB-435 melanoma 112% | SW-620 colon 106% | HCT-116 colon 114% | HCC-2998 colon 106% | KM12 colon 98.9%

COc1cc(/C=N\Nc2ccccc2)ccc1OC(=O)c1ccccc1
inactive: T-47D breast 36.1% | BT-549 breast 91% | MDA-MB-435 melanoma 44.5% | SW-620 colon 69.8% | HCT-116 colon 71.3% | HCC-2998 colon 74.9%
active: KM12 colon 8.69%

COc1cc2c3cc1Oc1c(OC)c(OC)cc4c1C(Cc1ccc(O)c(c1)Oc1ccc(cc1)CC3N(C)CC2)N(C)CC4 (stereo not given)
81.8% (inactive) and -100% (active): MCF7 breast; 100 µM
active: MCF7 breast; 10 µM -71%

CC(=O)Nc1cccc(Cl)c1C
inactive: MDA-MB-435 melanoma 94.8% | SW-620 colon 101% | MCF7 breast; 10 µM unless noted 105% | HCT-116 colon 103% | HCC-2998 colon 107% | KM12 colon 98.9%

O=c1[nH]n(-c2ccccc2)c(=O)cc1Cl
inactive: BT-549 breast 100% | MDA-MB-435 melanoma 110% | SW-620 colon 102% | HCT-116 colon 103% | KM12 colon 112%

COC(=O)/C=C\C(=O)OC
inactive: BT-549 breast 99.7% | MDA-MB-435 melanoma 115% | SW-620 colon 105% | HCT-116 colon 108% | HCC-2998 colon 103% | KM12 colon 113%

c1c(-c2cc(C3CC3)[nH]n2)n[nH]c1C1CC1
inactive: BT-549 breast 94% | MDA-MB-435 melanoma 109% | SW-620 colon 102% | MCF7 breast; 10 µM unless noted 92.8% | HCT-116 colon 83.6% | KM12 colon 109%

N=c1c(C(=O)OCc2ccccc2)ncc(CCl)n1O
inactive: BT-549 breast 80.6% | MDA-MB-435 melanoma 96.1% | SW-620 colon 86.9% | MCF7 breast; 10 µM unless noted 91.9% | HCT-116 colon 78.3% | HCC-2998 colon 104% | KM12 colon 102%

Cc1ccc(O)c(C(=O)c2ccccc2)c1
inactive: BT-549 breast 99.1% | MDA-MB-435 melanoma 110% | SW-620 colon 100% | MCF7 breast; 10 µM unless noted 105% | HCT-116 colon 102% | KM12 colon 106%

OC1OC(COC(c2ccccc2)(c2ccccc2)c2ccccc2)C(O)C(O)C1O (stereo not given)
inactive: BT-549 breast 99.6% | MDA-MB-435 melanoma 90.9% | SW-620 colon 105% | MCF7 breast; 10 µM unless noted 93.3% | HCT-116 colon 90.7% | KM12 colon 107%

Cc1cc(NC(=O)CSCC(=O)O)no1
inactive: BT-549 breast 98.7% | MDA-MB-435 melanoma 105% | SW-620 colon 102% | MCF7 breast; 10 µM unless noted 91.9% | HCT-116 colon 101% | HCC-2998 colon 113% | KM12 colon 107%

Nc1nc2c(c(-c3nc(N)nc4c3CCc3ccccc3-4)n1)CCc1ccccc1-2
inactive: BT-549 breast 109% | MDA-MB-435 melanoma 109% | SW-620 colon 101% | MCF7 breast; 10 µM unless noted 95.4% | HCT-116 colon 105% | KM12 colon 105%

O=C1OC[C@H]2[C@H](c3ccc(O)c(O)c3)c3cc(O)c(O)cc3C[C@H]12
inactive: BT-549 breast 134% | MDA-MB-435 melanoma 121% | SW-620 colon 107% | MCF7 breast; 10 µM unless noted 121% | HCT-116 colon 103% | KM12 colon 112%

Cc1ncc(C#N)c(N)n1
inactive: BT-549 breast 94.4% | MDA-MB-435 melanoma 90.2% | SW-620 colon 99.9% | MCF7 breast; 10 µM unless noted 99.7% | HCT-116 colon 96.7% | HCC-2998 colon 102% | KM12 colon 104%

COc1ccc(-c2cc(-c3cc(-c4ccc(OC)cc4)nc(N)n3)nc(N)n2)cc1
inactive: BT-549 breast 95.2% | MDA-MB-435 melanoma 97.5% | SW-620 colon 97.5% | MCF7 breast; 10 µM unless noted 91.2% | HCT-116 colon 103% | HCC-2998 colon 112% | KM12 colon 101%
